Screening results as filed in PubChem BioAssay.
Peg3 promoter = reduces Peg3 promoter-driven luciferase expression in HeLa; HeLa PEG-Prom luciferase reporter, luminescence, overnight; inhibition, % at 20 µM; 360,000 compounds, 1.7% hits; AID 588405;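 active = inhibition of at least 50% at 20 µM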
HIF-2a block = HIF-2a inhibition; 786-0 RCC cells HIF-2a reporter, luciferase luminescence, overnight; inhibition, % at 18.8 µM; 360,000 compounds, 0.72% hits; AID 624352;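 active = inhibition of the luminescence signal of 40% or more relative to plate controls, in a single-dose primary screen at 18.75 µM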
TROY signal inh = TROY signaling inhibition; 360,000 compounds, 0.98% hits; Q293 LMP1-TROYcd NF-kB luciferase reporter, 4 h; AID 1347056; inhibition, % at 10 µM;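 active = compounds whose plate-normalised and pattern-corrected inhibition of the luciferase reporter signal at the single screening dose is 50% or more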
TWEAK Fn14 block = TWEAK-Fn14 signaling inhibition; TWEAK-stimulated Fn14 reporter cells, luciferase luminescence, 8 h; inhibition, % at 10 µM; 360,000 compounds, 2% hits; AID 1159606; in the data active = inhibition above about 50%
KKLEB cytotox = reduces viability of KKLEB cystic fibrosis airway cells; KKLEB CF airway cells viability, ATPlite luminescence, overnight; active compounds read low; cells stimulated with P. aeruginosa culture filtrate; activity change (cytotoxicity), % at 5 µM; 360,000 compounds, 0.36% hits;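 active = corrected activity change at or below -50% at 5 µM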
CF NFkB block = blocks PAF-induced NF-kB reporter in cystic fibrosis cells; KKLEB NF-kB-GFP reporter, GFP fluorescence overnight; inhibition, % at 5 µM; 360,000 compounds, 0.86% hits; AID 588850;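 active = at least 50% inhibition at 5 µM, scaled per plate between neutral and stimulator controls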;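 note: PAF is a Pseudomonas aeruginosa culture filtrate used as stimulus; plate controls were PAF-stimulated DMSO wells for no effect and unstimulated DMSO wells for full effect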
* hit, by the source's call. Sampled rows, rich in hits. Any-hit rate of the full collection: about 4%.

`CCC(C)(C)NC(=O)C(c1ccc(C)cc1)N(Cc1cccs1)C(=O)c1ccc2c(c1)OCCO2` (centres undefined) gave Peg3 promoter 11, HIF-2a block -11, TROY signal inh 55*, TWEAK Fn14 block 88*, KKLEB cytotox -1 and CF NFkB block 10.
For CC1CCN(c2ccc(NC(=O)c3ccc([N+](=O)[O-])o3)cc2)CC1 the results were Peg3 promoter 106*, HIF-2a block 53*, TROY signal inh 9, TWEAK Fn14 block 42, KKLEB cytotox -98* and CF NFkB block 95*.
`O=C(Nc1nc2ccccc2s1)c1ccc(N2CCCCC2)c([N+](=O)[O-])c1` gave Peg3 promoter -118, HIF-2a block -87, TROY signal inh 45, TWEAK Fn14 block 81*, KKLEB cytotox 12 and CF NFkB block 3.
`CC[C@]12c3[nH]c4ccccc4c3CCN1C(=O)C(CC(=O)NCCC1=CCCCC1)C[C@@H]2C(=O)N1CCN(C(=O)c2ccco2)CC1` (some centres undefined) gave Peg3 promoter 6, HIF-2a block 9, TROY signal inh -3, TWEAK Fn14 block 9, KKLEB cytotox -3 and CF NFkB block 16.
For CCCn1c2c(c(=N)c3c1CCC3)CCC2 the results were Peg3 promoter 10, HIF-2a block 12, TROY signal inh -8, TWEAK Fn14 block -24, KKLEB cytotox 14 and CF NFkB block -13.
`CCN1/C(=C/c2ccc3cc(C)ccc3[n+]2CC)Sc2cc(C)c(C)cc21` gave Peg3 promoter 52*, HIF-2a block 11, TROY signal inh 29, TWEAK Fn14 block 45, KKLEB cytotox -14 and CF NFkB block -11.
Screening Cn1nnnc1SC1CC(=O)N(c2ccccc2)C1=O (centres undefined) returned Peg3 promoter 14, HIF-2a block 15, TROY signal inh 3, TWEAK Fn14 block -12, KKLEB cytotox -9 and CF NFkB block 1.
For CCc1nc2ccc(C(=O)N(C)C(C)C)cn2c1N(CCC(C)C)CCN(C)C the results were Peg3 promoter 5, HIF-2a block 12, TROY signal inh -3, TWEAK Fn14 block 11, KKLEB cytotox 10 and CF NFkB block -1.
For CN1CCN(C(=O)CNC(=O)C23CC4CC(CC(C4)C2)C3)CC1 the results were Peg3 promoter 3, HIF-2a block 16, TROY signal inh 5, TWEAK Fn14 block 0, KKLEB cytotox -6 and CF NFkB block -17.
CCC(=O)OCC(=O)C1(OC(=O)CC)[C@H](C)C[C@H]2[C@H]3[C@H]([C@@H](O)C[C@@]21C)[C@@]1(C)C=CC(=O)C=C1C[C@H]3Cl (some centres undefined) was read as Peg3 promoter -9, HIF-2a block 28, TROY signal inh 16, TWEAK Fn14 block -40, KKLEB cytotox 32 and CF NFkB block 69*.
For O=C1C=CC(=O)c2c(O)c(N3CCN(CCOCCO)CC3)c(Br)c(O)c21 the results were Peg3 promoter 53*, HIF-2a block 87*, TROY signal inh 16, TWEAK Fn14 block -6, KKLEB cytotox 2 and CF NFkB block 6.
Screening CCc1ccccc1NC1Nc2cc(C)nn2S1 (centres undefined) returned Peg3 promoter 2, HIF-2a block -1, TROY signal inh 7, TWEAK Fn14 block 57*, KKLEB cytotox 19 and CF NFkB block -31.
O=S(=O)(c1ccc(S(=O)(=O)N2CCCC2)cc1)N1CCCCCC1 was read as Peg3 promoter 5, HIF-2a block 9, TROY signal inh -13, TWEAK Fn14 block -7, KKLEB cytotox 3 and CF NFkB block -3.
CCc1ccc(CN(C)C(=O)c2cc(COc3cccc4cnccc34)on2)cc1 was read as Peg3 promoter 9, HIF-2a block -12, TROY signal inh 39, TWEAK Fn14 block 57*, KKLEB cytotox -6 and CF NFkB block 20.
Cc1cc2nc(-c3ccc(SCc4ccc(C(=O)O)cc4)nc3)[nH]c2cc1C was read as Peg3 promoter -134, HIF-2a block -188, TROY signal inh 52*, TWEAK Fn14 block 22, KKLEB cytotox 6 and CF NFkB block -9.
`O=C(COc1ccc(C(=O)c2ccccc2)cc1)Nc1cccnc1` gave Peg3 promoter -26, HIF-2a block -11, TROY signal inh 31, TWEAK Fn14 block 35, KKLEB cytotox -6 and CF NFkB block 3.
CCc1ccc(S(=O)(=O)/N=C2\C=C(NS(=O)(=O)c3ccccc3)C(=O)c3ccccc32)cc1 was read as Peg3 promoter -33, HIF-2a block -63, TROY signal inh -22, TWEAK Fn14 block -6, KKLEB cytotox -10 and CF NFkB block 69*.
For COc1cc(Br)cc(/C=C/c2ccc3cccc(O)c3n2)c1O the results were Peg3 promoter 2, HIF-2a block -91, TROY signal inh -31, TWEAK Fn14 block -3, KKLEB cytotox 9 and CF NFkB block -13.
Cc1ccc(S(=O)(=O)c2cc3ccccc3oc2=Nc2ccc3c(c2)OCCO3)cc1 was read as Peg3 promoter 12, HIF-2a block 12, TROY signal inh 13, TWEAK Fn14 block 81*, KKLEB cytotox -20 and CF NFkB block 23.
Screening CC1=CC(C)(C)Nc2ccc(OC(=O)C(Cc3ccccc3)N3C(=O)c4ccccc4C3=O)cc21 (centres undefined) returned Peg3 promoter 4, HIF-2a block 81*, TROY signal inh -4, TWEAK Fn14 block 110*, KKLEB cytotox 3 and CF NFkB block 13.
`CNc1nc(Nc2ccc(C)c(Cl)c2)c2cnn(C)c2n1` gave Peg3 promoter 40, HIF-2a block 4, TROY signal inh 14, TWEAK Fn14 block 39, KKLEB cytotox -2 and CF NFkB block 17.
CCc1ccc(C2C(C#N)=C(N)Oc3cc(N)ccc32)cc1 (centres undefined) was read as Peg3 promoter 50*, HIF-2a block 13, TROY signal inh 9, TWEAK Fn14 block 21, KKLEB cytotox 3 and CF NFkB block 8.
COc1ccc(NC(=O)N(C)[C@H]2C[C@H]3c4[nH]c5ccc(-c6ccc7c(c6)OCO7)cc5c4CCN3C[C@H]2[C@H](C)O)cc1 was read as Peg3 promoter 55*, HIF-2a block -11, TROY signal inh 13, TWEAK Fn14 block 7, KKLEB cytotox -2 and CF NFkB block 10.
Screening CCCCN=C1NN=C(c2ccc3c(c2)OCCO3)CS1 returned Peg3 promoter -95, HIF-2a block -59, TROY signal inh 62*, TWEAK Fn14 block 70*, KKLEB cytotox -1 and CF NFkB block -2.
For CCCSc1cc(NCCOC(C)=O)c([N+](=O)[O-])c2nonc12 the results were Peg3 promoter 14, HIF-2a block 24, TROY signal inh 1, TWEAK Fn14 block 5, KKLEB cytotox -10 and CF NFkB block -15.
CCn1c(/C=C/N(C(C)=O)c2ccccc2)[n+](CCCS(=O)(=O)[O-])c2cc(Cl)c(Cl)cc21 was read as Peg3 promoter -12, HIF-2a block 8, TROY signal inh 10, TWEAK Fn14 block -11, KKLEB cytotox 5 and CF NFkB block 0.
Screening COc1cc(OC)c(C(=O)Nc2cccc3ccccc23)cc1OC returned Peg3 promoter -82, HIF-2a block -144, TROY signal inh -26, TWEAK Fn14 block -37, KKLEB cytotox 0 and CF NFkB block -9.
